2 compounds from PubChem BioAssay (EPA / NIEHS) can be followed below.

SMILES strings stand for the structures. Values joined by “and” are separate entries in the source; they are usually repeats but may differ in a detail not shown here. Equal entries are not always repeated. Results filed as inconclusive are left out. A structure can be active in one record and inactive in another. Active and inactive are the calls of the source. How the source made its calls: active means hit-call score of the fitted dose curve at least 0.9, where 1 is the maximum; inconclusive means response in the unintended direction; inactive means score below 0.9.

Test [1] has as its system zebrafish Estrogen Receptor (ER2a), gene 317734. The experiment in a line: ATG_zfER2a_XSP2: Attagene TRANS-FACTORIAL Multi-Species (XSP2) HepG2 Assay for zebrafish Estrogen Receptor (ER2a) (AID 2283818).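 Further: hits raise reporter mRNA so AC50 reflects activation of zebrafish ER2a.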 The procedure, abridged: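 HepG2 cells transiently transfected with GAL4-UAS reporter units and chimeric zebrafish ER2a-Gal4, exposed 24 h; medium contains 3 nM 6-alpha-fluorotestosterone and 1.5 nM norgestrel. Reporter mRNA quantified by RT-PCR, HpaI digestion, capillary electrophoresis; gain versus DMSO.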

Test [2] concerns chicken Androgen Receptor (AR), gene 422165. The experiment in a line: ATG_chAR_XSP2: Attagene TRANS-FACTORIAL Multi-Species (XSP2) HepG2 Assay for chicken Androgen Receptor (AR) (AID 2283819).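 Further: hits raise reporter mRNA above DMSO so potency is for activation.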 The method, then:
ATG_XSP2_multi-species_TRANS is a cell-based, multiplexed assay created by modifying the existing Attagene TRANS-FACTORIAL system to include a panel of nuclear receptors from some or all the following species: human (Homo sapiens), mouse (Mus musculus), frog (Xenopus laevis), zebrafish (Danio rerio), chicken (Gallus gallus), and turtle (Chrysemys picta). The ECOTOX-FACTORIAL format uses HepG2, a human liver cell line, with measurements taken at 24 hours after chemical dosing in a 24-well plate. Xsp2 included 3 nM 6-alpha-fluorotestosterone and 1.5 nM norgestrel to stimulate the androgen receptor.ATG_chAR_XSP2 is one of 29 assay components measured or calculated from the ATG_XSP2_multi-species_TRANS assay. It is designed to make measurements of mRNA induction, a form of inducible reporter, as detected with fluorescence intensity signals by Reverse transcription polymerase chain reaction (RT-PCR) and Capillary electrophoresis technology.The assay endpoint ATG_chAR_XSP2 was analyzed in the positive analysis fitting direction relative to DMSO as the negative control and baseline of activity. […] Furthermore, this assay endpoint can be referred to as a primary readout, because this assay has produced multiple assay endpoints where this one serves a reporter gene function. […]

Test [3] concerns frog Estrogen Receptor (ER), gene 398734. The experiment in a line: ATG_frER1_XSP2: Attagene TRANS-FACTORIAL Multi-Species (XSP2) HepG2 Assay for frog Estrogen Receptor (ER) (AID 2283821).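 Further: hits raise reporter mRNA above DMSO baseline so potency means agonist or activator.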 The procedure, abridged:
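HepG2 cells transiently transfected with GAL4-UAS reporter units expressing a chimeric frog ER-Gal4 protein; 24 h exposure. Reporter mRNA quantified by RT-PCR, fluorescent labelling and capillary electrophoresis; gain of signal fitted against DMSO baseline.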

Test [4] has as its system zebrafish Estrogen Receptor (ER2b), gene 317733. The experiment in a line: ATG_zfER2b_XSP2: Attagene TRANS-FACTORIAL Multi-Species (XSP2) HepG2 Assay for zebrafish Estrogen Receptor (ER2b) (AID 2283823).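 Further: fitted upward as reporter gain over DMSO so potency reflects activation.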 In a few lines:
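HepG2 human liver cells transiently transfected with multiplexed GAL4-UAS reporter units expressing chimeric NR-Gal4 proteins; compounds dosed for 24 h. Reporter mRNA quantified by RT-PCR, 6-FAM labelling and capillary electrophoresis; gain-of-signal fitted against DMSO baseline.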

Test [5] concerns frog Androgen Receptor (AR), gene 399456. As to the kind of experiment: ATG_frAR_XSP2: Attagene TRANS-FACTORIAL Multi-Species (XSP2) HepG2 Assay for frog Androgen Receptor (AR) (AID 2283824).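 Further: actives raise reporter signal above DMSO so AC50 reflects agonist-like induction.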 In a few lines:
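HepG2 cells transiently transfected with GAL4-UAS reporter units and frog (Xenopus laevis) AR-Gal4 chimera; reporter mRNA measured 24 h after dosing by RT-PCR and capillary electrophoresis. Gain of signal fitted relative to DMSO baseline.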

The target in test [6] is Estrogen receptor (Homo sapiens) (UniProt P03372). The experiment in a line: ATG_hERa_XSP2: Attagene TRANS-FACTORIAL Multi-Species (XSP2) HepG2 Assay for human Estrogen Receptor (ERa) (AID 2283827). In a few lines: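 HepG2 cells transiently transfected with multiplexed GAL4-UAS reporters driven by chimeric receptor-Gal4 proteins, dosed 24 h with 3 nM 6-alpha-fluorotestosterone and 1.5 nM norgestrel present. Reporter mRNA by RT-PCR and capillary electrophoresis; gain-of-signal fit versus DMSO.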
Sequence of Estrogen receptor (Homo sapiens) (P03372 whole entry, looked up, the tested form may be a part): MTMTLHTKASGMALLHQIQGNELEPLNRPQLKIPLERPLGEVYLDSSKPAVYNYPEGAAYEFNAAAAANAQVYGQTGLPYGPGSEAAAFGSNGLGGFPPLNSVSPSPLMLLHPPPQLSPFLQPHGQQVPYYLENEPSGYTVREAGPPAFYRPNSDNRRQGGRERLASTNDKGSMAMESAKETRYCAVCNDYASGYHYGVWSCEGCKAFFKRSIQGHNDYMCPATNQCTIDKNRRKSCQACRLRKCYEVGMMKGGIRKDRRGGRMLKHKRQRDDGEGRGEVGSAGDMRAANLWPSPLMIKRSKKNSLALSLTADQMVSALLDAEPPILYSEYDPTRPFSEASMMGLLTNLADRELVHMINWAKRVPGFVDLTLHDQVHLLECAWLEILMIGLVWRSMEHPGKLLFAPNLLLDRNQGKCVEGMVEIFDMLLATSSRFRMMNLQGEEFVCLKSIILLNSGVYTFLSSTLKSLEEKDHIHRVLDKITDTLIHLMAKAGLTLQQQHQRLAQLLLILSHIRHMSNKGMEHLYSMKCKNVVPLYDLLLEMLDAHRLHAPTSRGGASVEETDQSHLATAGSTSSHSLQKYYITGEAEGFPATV

For test [7], the system named is frog Estrogen Receptor (ER2), gene 100174814. As to the kind of experiment: ATG_frER2_XSP2: Attagene TRANS-FACTORIAL Multi-Species (XSP2) HepG2 Assay for frog Estrogen Receptor (ER2) (AID 2283828). The procedure, abridged:
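HepG2 cells transiently transfected with multiplexed GAL4-UAS reporter units expressing chimeric frog ER2–Gal4 protein; reporter mRNA measured 24 h after chemical dosing by RT-PCR, fluorescent labeling and capillary electrophoresis. Gain-of-signal fitted relative to DMSO baseline.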

Test [8] concerns the target Peroxisome proliferator-activated receptor gamma (Homo sapiens) (UniProt P37231). As to the kind of experiment: ATG_hPPARg_XSP2: Attagene TRANS-FACTORIAL Multi-Species (XSP2) HepG2 Assay for human Peroxisome Proliferator-activated Receptor gamma (PPARg) (AID 2283829).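 Further: actives raise reporter mRNA above DMSO so AC50 reflects PPARg activation.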 The procedure, abridged:
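Reporter transcripts were measured by RT-PCR, fluorescent labeling, HpaI digestion and capillary electrophoresis, relative to DMSO, 24 h post-dosing. Transiently transfected HepG2 expressed NR-Gal4 chimeras regulating GAL4-UAS reporters; medium contained 3 nM 6-alpha-fluorotestosterone plus 1.5 nM norgestrel.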

Test [9] concerns the target mouse Peroxisome Proliferator-activated Receptor gamma (PPARg), Pparg (gene 19016) (UniProt P37238). The experiment in a line: ATG_mPPARg_XSP2: Attagene TRANS-FACTORIAL Multi-Species (XSP2) HepG2 Assay for mouse Peroxisome Proliferator-activated Receptor gamma (PPARg) (AID 2283830).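 Further: hits are gains in reporter mRNA above DMSO so AC50 marks activation.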 In a few lines: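 HepG2 cells transiently transfected with GAL4-UAS reporter units for chimeric NR-Gal4 proteins including mouse PPARg, exposed 24 h; medium contained 3 nM 6-alpha-fluorotestosterone and 1.5 nM norgestrel. Reporter mRNA quantified by RT-PCR, HpaI digestion and capillary electrophoresis, vs DMSO.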

A short description of test [10]: ATG_M_19_XSP2: Attagene TRANS-FACTORIAL Multi-Species (XSP2) HepG2 Assay for M32 Transcription Factor (Internal Marker) (AID 2283822). In a few lines: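 Internal background marker in a multi-species nuclear receptor TRANS panel: transfected HepG2 cells exposed 24 h, with 3 nM 6-alpha-fluorotestosterone and 1.5 nM norgestrel present. Readout is RT-PCR of reporter transcripts resolved by capillary electrophoresis, gain-of-signal versus DMSO.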

Sequence of Peroxisome proliferator-activated receptor gamma (Homo sapiens) (P37231 whole entry, looked up, the tested form may be a part): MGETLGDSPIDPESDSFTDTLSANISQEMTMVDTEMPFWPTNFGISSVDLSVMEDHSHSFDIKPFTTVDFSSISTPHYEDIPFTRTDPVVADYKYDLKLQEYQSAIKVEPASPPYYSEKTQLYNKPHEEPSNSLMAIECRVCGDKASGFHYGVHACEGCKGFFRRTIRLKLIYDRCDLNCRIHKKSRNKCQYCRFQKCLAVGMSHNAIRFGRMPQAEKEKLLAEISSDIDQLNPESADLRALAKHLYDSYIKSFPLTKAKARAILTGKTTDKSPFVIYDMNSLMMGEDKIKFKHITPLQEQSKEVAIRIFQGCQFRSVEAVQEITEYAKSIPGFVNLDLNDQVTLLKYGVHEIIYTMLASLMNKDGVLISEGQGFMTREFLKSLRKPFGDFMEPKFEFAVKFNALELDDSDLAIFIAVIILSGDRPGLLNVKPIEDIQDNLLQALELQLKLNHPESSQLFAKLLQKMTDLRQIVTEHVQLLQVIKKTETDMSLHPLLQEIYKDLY
Sequence of mouse Peroxisome Proliferator-activated Receptor gamma (PPARg), Pparg (gene 19016) (P37238 whole entry, looked up, the tested form may be a part): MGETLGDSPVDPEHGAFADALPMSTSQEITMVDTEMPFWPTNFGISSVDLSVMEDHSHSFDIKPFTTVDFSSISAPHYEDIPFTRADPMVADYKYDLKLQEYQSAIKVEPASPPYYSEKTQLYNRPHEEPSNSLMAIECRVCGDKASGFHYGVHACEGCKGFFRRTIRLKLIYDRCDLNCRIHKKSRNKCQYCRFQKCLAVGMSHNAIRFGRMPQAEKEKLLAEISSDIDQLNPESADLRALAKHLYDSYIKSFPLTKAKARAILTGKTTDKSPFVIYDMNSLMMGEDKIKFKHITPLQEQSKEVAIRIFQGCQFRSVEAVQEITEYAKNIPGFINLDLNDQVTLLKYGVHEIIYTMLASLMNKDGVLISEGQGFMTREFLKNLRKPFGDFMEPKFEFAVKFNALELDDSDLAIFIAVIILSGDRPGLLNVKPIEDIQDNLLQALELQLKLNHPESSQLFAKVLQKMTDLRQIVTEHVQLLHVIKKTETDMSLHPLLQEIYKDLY

In general, AC50 refers to the concentration at which the activity in the assay is half-maximal. Take `O=C(c1ccc(O)cc1)c1ccc(O)cc1O`: the AC50 in test [1] is 2.27 µM (active); in [2], 10 µM (active); in test [3], 3.84 µM (active); in test [4], 3.62 µM (active); in test [6] it was 3.48 µM (active); in test [7], 2.54 µM (active). For the same compound, the compound was called inactive in test [5], in test [8] and in test [9].

`COC(=O)c1c(C)cc(O)c(C)c1O`: the half-maximal activity concentration (AC50) in test [1] is 7.57 µM (active) and 27.3 µM (active); in [3] it was 12.1 µM (active) and 17.5 µM (active); in test [4], 39.7 µM (active) and 71.2 µM (active); in test [6] it was 10.5 µM (active) and 53.7 µM (active); in test [7] it was 27.7 µM (active) and 27.2 µM (active); in [8] it was 100 µM (active) and 66.6 µM (active). In addition, in test [9], the half-maximal activity concentration (AC50) is 64.5 µM (active). The outcome in [10] and in [9] was inactive.
